Measurements as given in PubChem BioAssay (NCATS).
Records with an inconclusive call do not appear. Entries that show only a call come without a potency. The source made the active and inactive calls. Calls follow the shape of the dose curve; as a rule, active = well fitted curve in the direction sought with a large enough effect; inconclusive = small, poorly fitted or top-dose-only effect, or another doubt; inactive = no such curve, though single readings can be large; an effect the other way counts as inactive or inconclusive.

Tests used:
[1] = Cell Viability - LYMP2-015 (AID 971); also: nearly all actives have a fitted effect of over 55% in size; also: potency is read from the fitted curve at half-maximal effect
In short: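 Human lymphoblastoid cells (2500/well) in complete medium were preincubated 5 hr at 37 C, then compound-treated 24 hr at 37 C. Intracellular ATP was read by CellTiter-Glo luminescence after 30 min at room temperature; AC50 came from Hill-equation concentration-response fits.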

[2] = Cell Viability - LYMP2-025 (AID 976); also: potency is read from the fitted curve at half-maximal effect
In short: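 Human lymphoblastoid LYMP2-025 cells (2500/well) were pre-incubated 5 hr at 37 C, then treated with compounds for 24 hr at 37 C in complete medium. Viability was read as intracellular ATP by CellTiter-Glo luminescence; AC50 from Hill fits.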

[3] = Cell Viability - LYMP2-012 (AID 982);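 also: cellular ATP by luciferase luminescence where a drop means cytotoxicity; cells exposed to compound for one day before reading; nearly all actives have a fitted effect of over 55% in size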; also: potency is read from the fitted curve at half-maximal effect
[4] = Cell Viability - LYMP2-022 (AID 987); also: nearly all actives have a fitted effect of over 55% in size; also: potency is read from the fitted curve at half-maximal effect
In short: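 Human lymphoblastoid cells, 2500/well, preincubated 5 hr at 37 C, then exposed to compounds over a concentration range for 24 hr at 37 C in complete medium. Viability read as intracellular ATP by CellTiter-Glo luminescence after 30 min at room temperature; AC50 from Hill fits.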

[5] = Cell Viability - LYMP2-024 (AID 988); also: nearly all actives have a fitted effect of over 60% in size; also: potency is read from the fitted curve at half-maximal effect
In short: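 Human lymphoblastoid cells (2500/well) in complete medium were preincubated 5 hr at 37 C, then exposed to compounds for 24 hr at 37 C. Intracellular ATP was read by CellTiter-Glo luminescence; AC50 from Hill-equation fits of concentration-response data.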

[6] = Cell Viability - LYMP1-002 - Assay at 24 hr (AID 993); also: potency is read from the fitted curve at half-maximal effect
In short: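 Human lymphoblastoid LYMP1-002 cells, 2500/well in complete medium, were treated with compounds for 24 h at 37 C; intracellular ATP was read by CellTiter-Glo luminescence. AC50 values came from Hill-equation fits of qHTS concentration-response data.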

[7] = target: Alpha-galactosidase A (Homo sapiens) (UniProt P06280); experiment: Counterscreen for Glucocerebrosidase Inhibitors: qHTS Assay for Human alpha-Galactosidase at pH 4.5 (AID 992)
Chain of Alpha-galactosidase A (Homo sapiens) (P06280 whole entry, looked up): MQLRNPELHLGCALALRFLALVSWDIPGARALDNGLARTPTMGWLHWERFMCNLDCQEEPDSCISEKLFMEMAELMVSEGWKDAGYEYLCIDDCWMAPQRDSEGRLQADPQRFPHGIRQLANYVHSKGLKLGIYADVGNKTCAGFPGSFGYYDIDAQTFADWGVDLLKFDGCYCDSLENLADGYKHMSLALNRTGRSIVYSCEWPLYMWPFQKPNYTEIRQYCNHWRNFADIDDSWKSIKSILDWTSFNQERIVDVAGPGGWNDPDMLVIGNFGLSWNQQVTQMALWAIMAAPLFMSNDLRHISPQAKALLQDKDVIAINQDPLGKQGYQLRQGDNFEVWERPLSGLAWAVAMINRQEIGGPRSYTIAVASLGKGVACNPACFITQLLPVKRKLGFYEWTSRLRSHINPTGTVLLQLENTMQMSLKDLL
In short: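 Read-out is 4-methylumbelliferone fluorescence (365 nm excitation, 440 nm emission) after a pH 10 NaOH/glycine stop. Reactions held 2 nM enzyme and 80 uM substrate at pH 4.5 for 20 min at room temperature.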

[8] = Cell Viability - LYMP2-011 (AID 969); also: nearly all actives have a fitted effect of over 60% in size; also: potency is read from the fitted curve at half-maximal effect
In short: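 Human lymphoblastoid cells (2500/well) were plated in complete medium, preincubated 5 hr at 37 C, then exposed to compounds for 24 hr at 37 C. Intracellular ATP was read by CellTiter-Glo luminescence, and AC50 came from Hill-equation concentration-response fits.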

[9] = Cell Viability - LYMP2-019 (AID 973); also: nearly all actives have a fitted effect of over 55% in size; also: potency is read from the fitted curve at half-maximal effect
In short: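 Human lymphoblastoid cells were seeded at 2500 cells/well, preincubated 5 hr at 37 C, then exposed to compounds for 24 hr at 37 C in complete medium. Intracellular ATP was measured by CellTiter-Glo luminescence; AC50 from Hill fits.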

[10] = Cell Viability - LYMP2-021 (AID 974); also: potency is read from the fitted curve at half-maximal effect
In short: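 Human lymphoblastoid cells (2500/well) were preincubated 5 hr at 37 C, then exposed to compounds for 24 hr at 37 C in complete medium. Intracellular ATP was read by CellTiter-Glo luminescence; AC50 came from Hill-equation fits of concentration-response data.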

[11] = Cell Viability - LYMP2-023 (AID 975); also: nearly all actives have a fitted effect of over 55% in size; also: potency is read from the fitted curve at half-maximal effect
In short: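 Human lymphoblastoid cells (2500/well) were preincubated 5 hr at 37 C, then exposed to compounds for 24 hr at 37 C in complete medium. Cellular ATP was read by CellTiter-Glo luminescence, and AC50 came from Hill-equation fits.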

[12] = Cell Viability - LYMP2-002 (AID 977); also: potency is read from the fitted curve at half-maximal effect
In short: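 Luminescent ATP readout (CellTiter-Glo, 30 min room temperature) after 24 h compound exposure at 37 C of a human lymphoblastoid line, 2500 cells/well. AC50 values derived by standard Hill fitting of qHTS concentration-response data.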

[13] = Cell Viability - LYMP2-006 (AID 978); also: nearly all actives have a fitted effect of over 60% in size; also: potency is read from the fitted curve at half-maximal effect
In short: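 Human lymphoblastoid cells, 2500 per well, were preincubated 5 hr at 37 C, then exposed to compounds for 24 hr at 37 C in complete medium. Viability was read as intracellular ATP by CellTiter-Glo luminescence; AC50 from Hill-equation fits of qHTS concentration-response data.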

[14] = Cell Viability - LYMP2-007 (AID 979);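 also: cells exposed to compound for 24 h before reading; nearly all actives have a fitted effect of over 60% in size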; also: potency is read from the fitted curve at half-maximal effect
In short: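 Human lymphoblastoid cells (2500/well) were plated in complete medium, incubated 5 hr at 37 C, then exposed to compounds for 24 hr at 37 C. Intracellular ATP was read by CellTiter-Glo luminescence after 30 min at room temperature; AC50 from Hill fits.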

[15] = Cell Viability - LYMP2-008 (AID 980); also: nearly all actives have a fitted effect of over 60% in size; also: potency is read from the fitted curve at half-maximal effect
In short: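 Human lymphoblastoid cells (2500/well) were plated, held 5 hr at 37 C, then exposed to compounds for 24 hr at 37 C in complete medium. Intracellular ATP was read by CellTiter-Glo luminescence; AC50 from Hill-fitted concentration-response.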

[16] = Cell Viability - LYMP2-014 (AID 983); also: nearly all actives have a fitted effect of over 50% in size; also: potency is read from the fitted curve at half-maximal effect
In short: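 Human lymphoblastoid cells (2500/well) were pre-incubated 5 hr at 37 C, then exposed to compounds in complete medium for 24 hr at 37 C. Intracellular ATP was read by CellTiter-Glo luminescence after 30 min at room temperature; AC50 from Hill fits.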

[17] = Cell Viability - LYMP2-016 (AID 984); also: nearly all actives have a fitted effect of over 55% in size; also: potency is read from the fitted curve at half-maximal effect
In short: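 Human lymphoblastoid cells (LYMP2-016), 2500/well in complete medium, preincubated 5 hr at 37 C, then compound-treated 24 hr at 37 C. Intracellular ATP read by CellTiter-Glo luminescence after 30 min at room temperature; AC50 from Hill-equation concentration-response fits.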

[18] = Cell Viability - LYMP2-018 (AID 985);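 also: compound exposure lasted 24 hr at 37 °C; nearly all actives have a fitted effect of over 50% in size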; also: potency is read from the fitted curve at half-maximal effect
In short: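 Human lymphoblastoid cells (2500/well) were pre-incubated 5 hr at 37 C, then exposed to compounds for 24 hr at 37 C in complete medium. Viability was read as intracellular ATP by CellTiter-Glo luminescence; AC50 values came from Hill-equation fits.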

[19] = Cell Viability - LYMP2-020 (AID 986); also: nearly all actives have a fitted effect of over 55% in size; also: potency is read from the fitted curve at half-maximal effect
In short: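 Human lymphoblastoid cells, 2500/well, were pre-incubated 5 hr at 37 C, then exposed to compounds for 24 hr at 37 C in complete medium. Intracellular ATP was read by CellTiter-Glo luminescence, and AC50 was derived by Hill fitting of concentration-response data.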

[20] = Cell Viability - LYMP2-026 (AID 989); also: nearly all actives have a fitted effect of over 50% in size; also: potency is read from the fitted curve at half-maximal effect
In short: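 Human lymphoblastoid cells (2500/well) in complete medium were preincubated 5 hr at 37 C, then exposed to compounds for 24 hr at 37 C. Cellular ATP was read by CellTiter-Glo luminescence; AC50 from Hill-equation fits of concentration-response data.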

SMILES	Potency [1]	Potency [2]	Potency [3]	Potency [4]	Potency [5]	Potency [6]	outcome [7]	Potency [8]	Potency [9]	Potency [10]	Potency [11]	Potency [12]	Potency [13]	Potency [14]	Potency [15]	Potency [16]	Potency [17]	Potency [18]	Potency [19]	Potency [20]
CC(=O)OC/C=C(C)/C=C/C=C(C)/C=C/C1=C(C)CCCC1(C)C	50.1 µM (active)	inactive	50.1 µM (active)	50.1 µM (active)	39.8 µM (active)	inactive	–	–	–	–	–	–	–	–	–	–	–	–	–	–
O=[N+]([O-])c1ccc(-c2nc(-c3ccc(F)cc3)c(-c3ccncc3)[nH]2)cc1	–	–	–	–	–	–	inactive	–	–	–	–	–	–	–	–	–	–	–	–	–
Brc1ccccc1-c1ccccc1	inactive	inactive	inactive	inactive	inactive	inactive	–	inactive	inactive	inactive	inactive	inactive	inactive	inactive	inactive	inactive	inactive	inactive	inactive	inactive
O=C(c1ccccc1)c1ccccc1	inactive	inactive	inactive	inactive	inactive	inactive	–	inactive	inactive	inactive	inactive	inactive	inactive	inactive	inactive	inactive	inactive	inactive	inactive	inactive
CC(C)N(CCC(=O)c1ccc2ccccc2c1)Cc1ccccc1	–	–	–	–	–	–	inactive	–	–	–	–	–	–	–	–	–	–	–	–	–
CN(C)c1cc2c(Nc3ccc4c(cnn4Cc4ccccc4)c3)ncnc2cn1	–	–	–	–	–	–	inactive	–	–	–	–	–	–	–	–	–	–	–	–	–
CC(C)(C)c1ccc(O)c(O)c1	31.6 µM (active)	–	39.8 µM (active)	39.8 µM (active)	25.1 µM (active)	–	–	–	39.8 µM (active)	31.6 µM (active)	–	–	50.1 µM (active)	39.8 µM (active)	50.1 µM (active)	–	50.1 µM (active)	–	50.1 µM (active)	–
Brc1ccc([C@H]2CN3CCSC3=N2)cc1	–	–	–	–	–	–	inactive	–	–	–	–	–	–	–	–	–	–	–	–	–
Cc1ccc(O)cc1	inactive	inactive	inactive	inactive	inactive	inactive	–	inactive	inactive	inactive	inactive	inactive	inactive	inactive	inactive	inactive	inactive	inactive	inactive	inactive
CCCCCCCCCCCCCCCC[n+]1ccccc1	15.8 µM (active)	39.8 µM (active)	12.6 µM (active)	12.6 µM (active)	15.8 µM (active)	15.8 µM (active)	–	20 µM (active)	20 µM (active)	25.1 µM (active)	39.8 µM (active)	15.8 µM (active)	12.6 µM (active)	12.6 µM (active)	15.8 µM (active)	12.6 µM (active)	15.8 µM (active)	12.6 µM (active)	15.8 µM (active)	15.8 µM (active)
O=C(NO)c1ccccc1	inactive	inactive	inactive	inactive	inactive	inactive	–	inactive	inactive	inactive	inactive	inactive	inactive	inactive	inactive	inactive	inactive	inactive	inactive	inactive
CCCC(=O)c1cc(O)c(O)cc1O	inactive	inactive	inactive	inactive	–	inactive	–	inactive	inactive	inactive	inactive	inactive	inactive	–	inactive	inactive	inactive	inactive	inactive	inactive
O=C1NC(c2cccc([N+](=O)[O-])c2)=CCN1c1ccccc1O	–	–	–	–	–	–	inactive	–	–	–	–	–	–	–	–	–	–	–	–	–
CCCCC(CC)COC(=O)c1ccccc1C(=O)O (configuration not stated)	inactive	inactive	inactive	inactive	inactive	inactive	–	inactive	inactive	inactive	inactive	inactive	inactive	inactive	inactive	inactive	inactive	inactive	inactive	inactive
O=C(Oc1ccccc1)c1ccccc1O	inactive	inactive	inactive	inactive	inactive	inactive	–	inactive	inactive	inactive	inactive	inactive	inactive	inactive	inactive	inactive	inactive	inactive	inactive	inactive
Cn1cnc2c(NCc3ccccc3)nc(NCCO)nc21	–	–	–	–	–	–	inactive	–	–	–	–	–	–	–	–	–	–	–	–	–
CC(C)(c1ccc(O)cc1)c1ccc(O)cc1	inactive	inactive	inactive	inactive	inactive	inactive	–	inactive	inactive	inactive	inactive	inactive	inactive	inactive	inactive	inactive	inactive	inactive	inactive	inactive
